Reference: PubChem BioAssay (Tox21)
Several values for one entry are separate records, joined by “and”; a condition that tells them apart may be missing. Equal entries are not always repeated. Inconclusive results are not listed. Entries that show only a call come without a potency. Some compounds were tested as several samples or in several runs, with calls that do not always agree. Activity calls are given as the source filed them. Unless noted, the call rests on the fitted dose curve; in most records, active means well fitted curve in the direction sought with a large enough effect in the repeat runs; inconclusive means weak or mixed curves; inactive means no such curve, though single readings can be large; an effect the other way counts as inactive or inconclusive.

Key:
[1] = qHTS assay for small molecules that induce genotoxicity in human embryonic kidney cells expressing luciferase-tagged ATAD5 (AID 651632); further: nearly all actives have a fitted effect of over 15% in size; further: potency means the concentration at half of the fitted maximal effect
Method in brief: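 Genotoxicity read-out via ATAD5-luciferase: HEK293T cells, 16 hr compound incubation at 37C, Amplite detection.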

[2] = qHTS assay for small molecule agonists of the p53 signaling pathway - cell viability (AID 651633; calls by dose curve; further: nearly all actives have a fitted effect of over 30% in size; further: potency means the concentration at half of the fitted maximal effect)
Method in brief: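 p53RE-bla cells, seeded at 4,000 per well and rested 5 h at 37 C/5% CO2, received compounds in DMSO for 16 h at 37 C. CellTiter-Glo was then added, and luminescence was read after 30 min at room temperature to gauge cytotoxicity.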

[3] = qHTS assay for small molecules that induce genotoxicity in human embryonic kidney cells expressing luciferase-tagged ATAD5 - cell viability (AID 651634; calls by dose curve; further: nearly all actives have a fitted effect of over 25% in size; further: potency means the concentration at half of the fitted maximal effect)
Method in brief: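 Live-cell protease activity (CellTiter-Fluor, fluorescence) indicates viability. HEK293T cells with luciferase-tagged ATAD5; 15.5 hr compound treatment at 37C.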

[4] = qHTS assay to test for compound auto fluorescence at 590 nm (red) in HepG2 cells (AID 720674)
Method in brief: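 Rose Bengal sodium served as the red fluorophore standard. HepG2 monolayers (overnight attachment, MEM with 10% FBS) were exposed to test compounds for 1 hr at 37 C and read at Ex 540/Em 590 nm.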

[5] = qHTS assay to test for compound auto fluorescence at 535 nm (green) in HepG2 cells (AID 720675); further: potency means the concentration at half of the fitted maximal effect
[6] = qHTS assay to test for compound auto fluorescence at 460 nm (blue) in HEK293 cells (AID 720678); further: potency means the concentration at half of the fitted maximal effect
Method in brief: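 Measured: blue fluorescence (Ex 405/Em 460 nm) of compound-treated HEK293 cells, incubated overnight at 37C with 5% CO2 and scaled to triamterene equivalents.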

[7] = qHTS assay to test for compound auto fluorescence at 590 nm (red) in HEK293 cells (AID 720679)
Method in brief: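 Using HEK293 cells at 2,000 per well, the screen added 23 nL of each compound after cell attachment and incubated overnight (37C, 5% CO2). The plate reader then captured red-label fluorescence, Ex/Em 540/590nm.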

[8] = qHTS assay for small molecule disruptors of the mitochondrial membrane potential (AID 720635); further: potency means the concentration at half of the fitted maximal effect
Method in brief: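 HepG2 cells (2,000/well) attached overnight at 37C, then took compound for 1 hr at 37C, 5% CO2. Mito-MPS dye was added for 30 min; fluorescence was read at 490/535 nm (monomers) and 540/590 nm (aggregates).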

[9] = qHTS assay for small molecule disruptors of the mitochondrial membrane potential - cell viability (AID 720634; calls by dose curve; further: nearly all actives have a fitted effect of over 20% in size; further: potency means the concentration at half of the fitted maximal effect)
Method in brief: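 Human hepatoma HepG2 cells were treated for 1 hr with test chemicals, then given m-MPI dye and CellTiter-Glo. Cell viability reflects luminescence proportional to cellular ATP.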
Tags describe the fitted curve by direction and shape or compound fluorescence and quenching.

| Structure (SMILES) | Potency [1] | Potency [2] | Potency [3] | outcome [4] | Potency [5] | Potency [6] | outcome [7] | Potency [8] | Potency [9] | fluorescence, relative to Rose Bengal [4] | fluorescence, % of fluorescein control [5] | fluorescence, % of triamterene [6] | fluorescence, % of fluorescent control [7] |
| --- | --- | --- | --- | --- | --- | --- | --- | --- | --- | --- | --- | --- | --- |
| c1ccc2cc3c(ccc4ccccc43)cc2c1 | 68.8 µM (active) | inactive | inactive | inactive | inactive | inactive | inactive | – | – | – | – | – | – |
| CCCCCCC(O)CCCCCCCCCCC(=O)O (centres undefined) | inactive | inactive | inactive | – | inactive | inactive | inactive | inactive and 54.5 µM (active) | – | – | – | – | – |
| CC1COc2c(N3CCN(C)CC3)c(F)cc3c(=O)c(C(=O)O)cn1c23 (centres undefined) | inactive | inactive | inactive | – | inactive | inactive | inactive | – | – | – | – | – | – |
| Cc1ccnc2c1NC(=O)c1cccnc1N2C1CC1 | inactive | inactive | inactive | – | inactive | inactive | inactive | – | inactive | – | – | – | – |
| CC(N)=O | inactive | inactive | inactive | – | inactive | inactive | inactive | inactive | – | – | – | – | – |
| CCC(C)(C)C(=O)O[C@H]1C[C@@H](C)C=C2C=C[C@H](C)[C@H](CC[C@@H]3C[C@@H](O)CC(=O)O3)[C@H]21 | inactive | inactive and 61.1 µM (active) | inactive | inactive | inactive | inactive | inactive | – | – | – | – | – | – |
| O=C(O[C@@H]1Cc2c(O)cc(O)cc2O[C@@H]1c1cc(O)c(O)c(O)c1)c1cc(O)c(O)c(O)c1 | inactive | inactive | – | – | inactive | inactive | inactive | 27.4 µM (active) | – | – | – | – | – |
| Cc1cc(OCCOCC[N+](C)(C)Cc2ccccc2)ccc1C(C)(C)CC(C)(C)C | inactive | – | 9.63 µM (active) | inactive | inactive | inactive | inactive | 16.8 µM (active) and 3.05 µM (active) | 12.1 µM (active) | – | – | – | – |
| O=C1OC2(c3ccc(O)cc3Oc3cc(O)ccc32)c2ccccc21 | inactive | – | – | inactive | 3.16 µM (active) and 2.51 µM (active) and 3.98 µM (active) | inactive | inactive | 84.1 nM (active) and 61.1 nM (active) | – | – | – | – | – |
| CC(C)CCOC(=O)c1ccc(N(C)C)cc1 | 13.3 µM (active) | inactive | inactive | inactive | inactive | inactive | inactive | – | – | – | – | – | – |
| CC(C)CCCCCCc1ccc(O)cc1 | inactive | 62.2 µM (active) | – | – | inactive | inactive | inactive | 5.31 µM (active) and 1.56 µM (active) and 5.45 µM (active) | 6.22 µM (active) and 61.1 µM (active) | – | – | – | – |
| COc1ccc(CCN(C)CCCC(C#N)(c2ccc(OC)c(OC)c2)C(C)C)cc1OC (centres undefined) | inactive | inactive | inactive | inactive | inactive | inactive | inactive | – | – | – | – | – | – |
| NCCCCCC(=O)O | inactive | inactive | inactive | – | – | – | – | inactive | – | -0.673% [at 18.6 µM] (inactive) | 0.0481% [at 18.6 µM] (inactive) | 0.0733% [at 18.6 µM] (inactive) | 0.0137% [at 18.6 µM] (inactive) |
| Cc1ccc(-c2cc(C(F)(F)F)nn2-c2ccc(S(N)(=O)=O)cc2)cc1 | inactive | 54.3 µM (active) | – | inactive | inactive | inactive | inactive | 11.9 µM (active) and 7.66 µM (active) and 21.7 µM (active) | 11.9 µM (active) and 12.1 µM (active) and 30.6 µM (active) | – | – | – | – |
| CCCNC(C)C(=O)Nc1ccccc1C (centres undefined) | inactive | inactive | inactive | – | inactive | inactive | inactive | inactive | – | – | – | – | – |
| COc1ccc(COC(C)=O)cc1 | inactive | inactive | inactive | inactive | inactive | inactive | inactive | inactive | – | – | – | – | – |
| O=C1CC2(CCCC2)CC(=O)N1CCCCN1CCN(c2ncccn2)CC1 | inactive | – | inactive | inactive | inactive | inactive | inactive | inactive and 30.6 µM (active) | inactive | – | – | – | – |
| CC(=O)OCCOCCOCCOC(C)=O | inactive | inactive | inactive | inactive | inactive | inactive | inactive | inactive | – | – | – | – | – |
| CCCCCCCCCCCCc1ccccc1O | inactive | 26.9 µM (active) and 24.3 µM (active) | 30.6 µM (active) | – | inactive | inactive | inactive | 2.14 µM (active) and 2.43 µM (active) | – | – | – | – | – |
| CCc1ccc(C(c2ccc(CC)cc2)C(Cl)Cl)cc1 | inactive | inactive | inactive | inactive | inactive | inactive | inactive | 49.3 µM (active) and 27.3 µM (active) | – | – | – | – | – |
| Oc1c(Cl)cc(Cl)cc1Sc1cc(Cl)cc(Cl)c1O | inactive | – | 11.9 µM (active) and 30.7 µM (active) and 48.6 µM (active) | inactive | inactive | inactive | inactive | – | 13.7 µM (active) and inactive | – | – | – | – |

| Structure (SMILES) | Potency [1] | Potency [2] | Potency [3] | outcome [4] | Potency [5] | Potency [6] | outcome [7] | Potency [8] | Potency [9] | fluorescence, relative to Rose Bengal [4] | fluorescence, % of fluorescein control [5] | fluorescence, % of triamterene [6] | fluorescence, % of fluorescent control [7] |
| --- | --- | --- | --- | --- | --- | --- | --- | --- | --- | --- | --- | --- | --- |
| COC(=O)/C=C/c1ccccc1 | inactive | inactive | inactive | inactive | inactive | inactive | inactive | – | – | – | – | – | – |
| CCCCC(CC)COC(=O)CC(C(=O)OCC(CC)CCCC)S(=O)(=O)O (centres undefined) | inactive | 29.8 µM (active) and 58.8 µM (active) and 61.1 µM (active) | inactive | inactive | inactive | inactive | inactive | 58.8 µM (active) | – | – | – | – | – |
| COc1cc(C(=S)N2CCOCC2)ccc1O | inactive | inactive | inactive | – | inactive | inactive | inactive | – | inactive | – | – | – | – |
| CCCCCCCCCCCC[N+](C)(C)C | inactive | – | inactive | inactive | inactive | inactive | inactive | 61.1 µM (active) | inactive | – | – | – | – |
| C=CC(=O)OCCCCCCCC | inactive | inactive | inactive | – | inactive | inactive | inactive | inactive | – | – | – | – | – |
| O=C(Nc1ccccc1SSc1ccccc1NC(=O)c1ccccc1)c1ccccc1 | inactive | inactive | – | inactive | inactive | inactive | inactive | 7.74 µM (active) and 15.4 µM (active) | – | – | – | – | – |
| CCc1cc(C(C)(C)C)c(O)c(C(C)(C)C)c1 | inactive | 15.5 µM (active) and inactive | – | – | inactive | inactive | inactive | 15.5 µM (active) and 30.6 µM (active) | – | – | – | – | – |
| C=CS(=O)(=O)O | inactive | inactive | inactive | – | inactive | inactive | inactive | – | inactive | – | – | – | – |
| Cc1scc2c1N(C(=O)CN1CCN(C)CC1)c1ccccc1NC2=O | inactive | inactive | inactive | – | inactive | inactive | inactive | – | inactive | – | – | – | – |
| CCCCCCCCCCCCCCCCCl | inactive | inactive | inactive | – | – | – | – | – | – | -0.733% [at 18.6 µM] (inactive) | -0.021% [at 18.6 µM] (inactive) | 0.0135% [at 18.6 µM] (inactive) | 0.199% [at 18.6 µM] (inactive) |
| CN(C)c1ccc2nc3ccc(=[N+](C)C)cc-3sc2c1 | inactive | 3.35 µM (active) | 11.9 µM (active) and 2.94 µM (active) and 48.6 µM (active) | inactive | inactive | inactive | inactive | 2.37 µM (active) and 830 nM (active) and 1.37 µM (active) | – | – | – | – | – |
| Nc1nc(=S)c2[nH]cnc2[nH]1 | – | – | – | inactive | inactive | inactive | inactive | inactive | inactive | – | – | – | – |
| CCN(CC)c1ccc2c(C)cc(=O)oc2c1 | – | inactive | inactive | – | inactive | 39.8 µM [fluorescent] (active) | inactive | – | – | – | – | – | – |
| c1ccc2c(c1)-c1cccc3c1c-2cc1ccccc13 | – | – | inactive | inactive | inactive | inactive | inactive | 13.4 µM (active) and 13.7 µM (active) | 17.2 µM (active) | – | – | – | – |
| CC1=C(C=O)C(C)(C)CC=C1 | – | inactive | inactive | inactive | inactive | inactive | inactive | – | – | – | – | – | – |
| O=C(O)c1cccc(C(=O)O)c1 | – | inactive | – | – | inactive | inactive | inactive | inactive | inactive | – | – | – | – |
| CCN1CCCC1CNC(=O)c1cc(S(=O)(=O)CC)c(N)cc1OC (centres undefined) | – | inactive | inactive | inactive | inactive | inactive | inactive | inactive | inactive | – | – | – | – |
| CC(C)CCOCc1ccccc1 | – | inactive | inactive | – | inactive | inactive | inactive | – | inactive | – | – | – | – |
| CC(COc1ccccc1)N(CCCl)Cc1ccccc1 (centres undefined) | – | – | inactive | inactive | inactive | inactive | inactive | inactive and 43.7 µM (active) and 43.3 µM (active) | inactive | – | – | – | – |
| O=C(Cl)c1cccc(C(=O)Cl)c1 | – | inactive | inactive | inactive | inactive | inactive | inactive | inactive | inactive | – | – | – | – |
| CCCC(=O)c1ccccc1 | – | inactive | inactive | – | inactive | inactive | inactive | – | – | – | – | – | – |
